Outcome and AC50 data for 14 compounds are collected here from PubChem BioAssay (EPA / NIEHS).

Experiment [1] concerns the target Caspase-3 (Homo sapiens) (UniProt P42574). Kind of experiment: NVS_ENZ_hCASP3: NovaScreen (NVS) Enzymatic Assay for human Caspase 3 (CASP3) (AID 2283139). Summed up: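 Recombinant human caspase-3 from E. coli with a fluorogenic substrate, read by fluorescence 1 h after dosing. Primary screen in duplicate at 25 uM. Actives (for example ≥30% inhibition) rerun as concentration-response up to 50 uM.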

For experiment [2], the target named is Cytochrome P450 2C19 (Homo sapiens) (UniProt P33261). Nature of the experiment: NVS_ADME_hCYP2C19: NovaScreen (NVS) CYP450-related Enzyme Activity (ADME) Assay for human CYP2C19 (AID 2283113).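 Further: potency for inhibition seen as loss of fluorescent signal.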 The essentials: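 Recombinant insect-cell-expressed enzyme, fluorescent substrate, 1 h after chemical addition, fluorescence intensity. Baseline = acetonitrile vehicle; activity scored as signal loss. Primary HTS single concentration 10 uM, duplicate; actives retested in concentration series.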

The target of experiment [3] is human Acetylcholinesterase (AChE), ACHE (gene 43) (UniProt P22303). Nature of the experiment: NVS_ENZ_hAChE: NovaScreen (NVS) Enzymatic Assay for human Acetylcholinesterase (AChE) (AID 2283129). The essentials:
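Cell-free colorimetric enzyme-activity assay; compounds read 0.33 hour after dosing, loss of signal vs DMSO baseline. Primary screen in duplicate at 25 uM single concentration, with active compounds retested in concentration series.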

For experiment [4], the target named is human CYP2D6, CYP2D6 (gene 1565) (UniProt P10635). Kind of experiment: NVS_ADME_hCYP2D6: NovaScreen (NVS) CYP450-related Enzyme Activity (ADME) Assay for human CYP2D6 (AID 2283107). Summed up:
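Fluorescence intensity read 1 h post-dosing; insect-cell-expressed recombinant protein with fluorogenic substrate, no cells. Activity is scored as signal loss relative to acetonitrile baseline, first at a single 10 uM concentration in duplicate, then as concentration series for confirmed actives.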

The target in experiment [5] is human Caspase 5 (CASP5), CASP5 (gene 838) (UniProt P51878). Nature of the experiment: NVS_ENZ_hCASP5: NovaScreen (NVS) Enzymatic Assay for human Caspase 5 (CASP5) (AID 2283137). The essentials:
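E. coli-derived enzyme, cell-free, 2 h incubation, fluorescence intensity. 25 uM duplicate single-point; hits → concentration series to 50 uM. DMSO baseline, positive/negative controls on every plate.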

Experiment [6] deals with rat CYP2A2, Cyp2a2 (gene 24895) (UniProt P15149). Kind of experiment: NVS_ADME_rCYP2A2: NovaScreen (NVS) CYP450-related Enzyme Activity (ADME) Assay for rat CYP2A2 (AID 2283116). The essentials:
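Cell-free recombinant rat CYP2A2 activity with fluorogenic substrate, fluorescence read 0.2 h after dosing. Chemicals screened at 10 uM in duplicate, hits then run in concentration-response up to 20 uM; signal loss versus acetonitrile baseline.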

For experiment [7], the system named is rat CYP2B1, gene 24300. Kind of experiment: NVS_ADME_rCYP2B1: NovaScreen (NVS) CYP450-related Enzyme Activity (ADME) Assay for rat CYP2B1 (AID 2283117). The essentials: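 Recombinant rat CYP2B1 with fluorogenic substrate, read at 0.75 h. Primary screen in duplicate at 10 uM; compounds meeting threshold (e.g., 30% inhibition) re-run in concentration-response up to 20 uM. Fitted against acetonitrile control.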

The target in experiment [8] is human CYP2C9, CYP2C9 (gene 1559) (UniProt P11712). Kind of experiment: NVS_ADME_hCYP2C9: NovaScreen (NVS) CYP450-related Enzyme Activity (ADME) Assay for human CYP2C9 (AID 2283108). Summed up: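 Fluorescence readout of CYP2C9 activity (SF9-expressed human enzyme) at 0.75 h. The primary screen used 10 uM in duplicate, with concentration-response follow-up for actives; acetonitrile was the negative control.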

Experiment [9] deals with Cytochrome P450 3A4 (Homo sapiens) (UniProt P08684). Nature of the experiment: NVS_ADME_hCYP3A4: NovaScreen (NVS) CYP450-related Enzyme Activity (ADME) Assay for human CYP3A4 (AID 2283110). The essentials: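 Compounds were first screened in duplicate at 10 uM against recombinant CYP3A4 produced in insect cells, then actives were run in concentration series. Enzyme activity was measured by fluorescence after 0.33 hour, with acetonitrile as baseline.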

Experiment [10] addresses rat CYP2A1, Cyp2a1 (gene 24894) (UniProt P11711). Nature of the experiment: NVS_ADME_rCYP2A1: NovaScreen (NVS) CYP450-related Enzyme Activity (ADME) Assay for rat CYP2A1 (AID 2283114; active means hit-call score of the fitted dose curve at least 0.9, where 1 is the maximum; inactive means score below 0.9). Summed up:
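Recombinant rat CYP2A1, cell-free, fluorogenic substrate turnover read by fluorescence intensity 0.75 h after dosing. Primary screen at 10 uM in duplicate; actives rerun as concentration-response up to 20 uM; loss of signal versus acetonitrile control.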

In experiment [11] the target is rat CYP2C11, Cyp2c11 (gene 29277) (UniProt P08683). Kind of experiment: NVS_ADME_rCYP2C11: NovaScreen (NVS) CYP450-related Enzyme Activity (ADME) Assay for rat CYP2C11 (AID 2283118). Summed up: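 Cell-free recombinant rat enzyme with fluorescent substrate; readout 0.33 h after dosing, loss of signal versus acetonitrile control. Initial duplicate single-point at 10 uM; actives rerun in concentration series.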

Experiment [12] addresses rat CYP2C13, Cyp2c13 (gene 171521) (UniProt P20814). Kind of experiment: NVS_ADME_rCYP2C13: NovaScreen (NVS) CYP450-related Enzyme Activity (ADME) Assay for rat CYP2C13 (AID 2283121). The essentials:
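Recombinant rat CYP2C13 with fluorogenic substrate, 0.75 h cell-free incubation; primary screen in duplicate at 10 uM, actives followed in concentration series. Fluorescence loss relative to acetonitrile control indicates inhibition.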

For experiment [13], the target named is human AKT serine/threonine Kinase 1 (AKT1), AKT1 (gene 207) (UniProt P31749). Kind of experiment: NVS_ENZ_hAKT1: NovaScreen (NVS) Enzymatic Assay for human AKT serine/threonine Kinase 1 (AKT1) (AID 2283138). Summed up:
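Recombinant AKT1, specific substrate, cell-free; 1 h; fluorescence intensity/electrophoretic mobility shift. Duplicate single-point 25 uM, then singleton CRC max 50 uM. DMSO = negative control/baseline; signal loss = inhibition.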

The target in experiment [14] is human Caspase 10 (CASP10), CASP10 (gene 843) (UniProt Q92851). Kind of experiment: NVS_ENZ_hCASP10: NovaScreen (NVS) Enzymatic Assay for human Caspase 10 (CASP10) (AID 2283133). Summed up: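 Recombinant human caspase-10 from E. coli, cell-free fluorogenic substrate assay read 1 h after dosing. Primary duplicate screen at 25 uM; hits (e.g. ≥30% inhibition) run singly in concentration-response up to 50 uM, normalised to DMSO.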

Each structure is given as a SMILES string. Where “and” joins values, the source holds several entries; their conditions need not be identical. Equal values may be shown once. Records with an inconclusive call do not appear. Calls of active or inactive are those of the source. How the source made its calls, unless noted: active means hit-call score of the fitted dose curve at least 0.9, where 1 is the maximum; inconclusive means response in the unintended direction; inactive means score below 0.9.

Sequence of human CYP2C9, CYP2C9 (gene 1559) (P11712 whole entry, looked up): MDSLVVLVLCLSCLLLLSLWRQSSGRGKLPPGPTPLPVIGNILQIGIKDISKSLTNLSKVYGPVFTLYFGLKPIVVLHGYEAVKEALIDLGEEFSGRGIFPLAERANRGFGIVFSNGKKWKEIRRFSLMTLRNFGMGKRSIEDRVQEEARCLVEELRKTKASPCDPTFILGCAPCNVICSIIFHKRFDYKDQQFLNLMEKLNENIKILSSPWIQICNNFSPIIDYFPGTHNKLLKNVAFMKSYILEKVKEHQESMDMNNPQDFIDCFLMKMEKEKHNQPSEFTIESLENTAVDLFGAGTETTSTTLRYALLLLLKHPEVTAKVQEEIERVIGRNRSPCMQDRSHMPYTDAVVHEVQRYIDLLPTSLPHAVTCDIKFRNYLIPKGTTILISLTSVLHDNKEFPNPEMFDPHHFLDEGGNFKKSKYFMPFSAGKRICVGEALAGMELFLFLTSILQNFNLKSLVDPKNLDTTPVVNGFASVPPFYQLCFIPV
Sequence of human AKT serine/threonine Kinase 1 (AKT1), AKT1 (gene 207) (P31749 whole entry, looked up): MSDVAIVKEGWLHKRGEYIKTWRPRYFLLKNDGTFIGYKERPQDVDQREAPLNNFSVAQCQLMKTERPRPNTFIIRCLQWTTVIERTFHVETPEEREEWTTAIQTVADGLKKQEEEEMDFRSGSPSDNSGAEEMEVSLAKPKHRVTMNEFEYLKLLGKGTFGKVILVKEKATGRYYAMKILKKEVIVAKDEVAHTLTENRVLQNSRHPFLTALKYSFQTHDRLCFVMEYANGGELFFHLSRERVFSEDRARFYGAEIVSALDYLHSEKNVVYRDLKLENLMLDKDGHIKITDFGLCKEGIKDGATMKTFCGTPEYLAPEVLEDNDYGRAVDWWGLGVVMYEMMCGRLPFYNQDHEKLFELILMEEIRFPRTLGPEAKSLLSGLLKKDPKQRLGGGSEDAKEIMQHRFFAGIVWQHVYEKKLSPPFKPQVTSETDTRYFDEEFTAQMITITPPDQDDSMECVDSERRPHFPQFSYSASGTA
Sequence of human Caspase 5 (CASP5), CASP5 (gene 838) (P51878 whole entry, looked up): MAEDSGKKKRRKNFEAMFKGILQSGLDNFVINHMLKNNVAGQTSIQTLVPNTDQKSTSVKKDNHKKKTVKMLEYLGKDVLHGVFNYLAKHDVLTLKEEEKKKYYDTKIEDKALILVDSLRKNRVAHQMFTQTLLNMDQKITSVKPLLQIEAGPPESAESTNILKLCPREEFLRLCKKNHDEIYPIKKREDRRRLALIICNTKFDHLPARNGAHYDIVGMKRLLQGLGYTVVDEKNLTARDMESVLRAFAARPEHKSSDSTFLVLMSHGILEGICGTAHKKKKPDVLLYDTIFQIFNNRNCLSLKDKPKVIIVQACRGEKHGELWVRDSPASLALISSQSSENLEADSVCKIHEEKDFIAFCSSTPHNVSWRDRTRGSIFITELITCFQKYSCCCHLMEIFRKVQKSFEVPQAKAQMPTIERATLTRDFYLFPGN
Sequence of rat CYP2A2, Cyp2a2 (gene 24895) (P15149 whole entry, looked up): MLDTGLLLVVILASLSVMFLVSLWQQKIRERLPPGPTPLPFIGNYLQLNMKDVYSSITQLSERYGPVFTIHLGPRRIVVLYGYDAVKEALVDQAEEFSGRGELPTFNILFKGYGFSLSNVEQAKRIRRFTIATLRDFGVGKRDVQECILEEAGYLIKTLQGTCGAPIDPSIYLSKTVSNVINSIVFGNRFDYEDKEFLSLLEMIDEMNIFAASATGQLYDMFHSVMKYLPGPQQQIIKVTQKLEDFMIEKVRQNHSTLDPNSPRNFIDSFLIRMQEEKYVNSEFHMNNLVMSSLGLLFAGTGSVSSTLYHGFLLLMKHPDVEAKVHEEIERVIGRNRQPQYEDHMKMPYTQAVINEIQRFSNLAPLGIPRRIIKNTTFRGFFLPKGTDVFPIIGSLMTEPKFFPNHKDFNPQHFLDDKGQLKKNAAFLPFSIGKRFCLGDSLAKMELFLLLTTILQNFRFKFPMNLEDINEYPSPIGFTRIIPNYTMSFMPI
Sequence of human CYP2D6, CYP2D6 (gene 1565) (P10635 whole entry, looked up): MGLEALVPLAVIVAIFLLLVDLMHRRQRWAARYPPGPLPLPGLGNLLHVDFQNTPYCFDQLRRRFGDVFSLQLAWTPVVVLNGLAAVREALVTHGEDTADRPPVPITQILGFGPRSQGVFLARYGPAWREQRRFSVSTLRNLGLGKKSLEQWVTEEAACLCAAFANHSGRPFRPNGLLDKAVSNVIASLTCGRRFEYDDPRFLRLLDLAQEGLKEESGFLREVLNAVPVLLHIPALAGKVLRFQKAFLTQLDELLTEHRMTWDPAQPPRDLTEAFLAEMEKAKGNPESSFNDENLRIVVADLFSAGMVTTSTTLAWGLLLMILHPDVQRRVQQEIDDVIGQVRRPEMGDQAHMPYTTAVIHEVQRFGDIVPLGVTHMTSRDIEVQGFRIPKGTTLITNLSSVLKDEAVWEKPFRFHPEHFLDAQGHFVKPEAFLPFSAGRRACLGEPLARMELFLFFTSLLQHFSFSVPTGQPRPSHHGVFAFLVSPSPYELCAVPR
Sequence of human Acetylcholinesterase (AChE), ACHE (gene 43) (P22303 whole entry, looked up): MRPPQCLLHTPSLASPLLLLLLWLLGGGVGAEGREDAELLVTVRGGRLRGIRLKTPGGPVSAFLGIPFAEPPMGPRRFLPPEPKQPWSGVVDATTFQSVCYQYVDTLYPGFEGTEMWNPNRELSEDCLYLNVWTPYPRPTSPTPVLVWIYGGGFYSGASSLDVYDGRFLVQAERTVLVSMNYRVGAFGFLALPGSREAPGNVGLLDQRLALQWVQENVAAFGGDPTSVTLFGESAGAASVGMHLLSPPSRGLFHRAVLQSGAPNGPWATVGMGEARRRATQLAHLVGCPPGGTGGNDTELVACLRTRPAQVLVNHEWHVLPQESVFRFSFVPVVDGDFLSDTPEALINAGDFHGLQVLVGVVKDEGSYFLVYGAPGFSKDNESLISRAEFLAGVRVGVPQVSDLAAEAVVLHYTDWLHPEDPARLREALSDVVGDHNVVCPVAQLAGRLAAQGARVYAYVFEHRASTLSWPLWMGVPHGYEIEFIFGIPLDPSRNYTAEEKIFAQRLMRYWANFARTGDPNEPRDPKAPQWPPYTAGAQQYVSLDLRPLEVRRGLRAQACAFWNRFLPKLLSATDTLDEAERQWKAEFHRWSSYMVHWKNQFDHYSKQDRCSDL
Sequence of Cytochrome P450 3A4 (Homo sapiens) (P08684 whole entry, looked up): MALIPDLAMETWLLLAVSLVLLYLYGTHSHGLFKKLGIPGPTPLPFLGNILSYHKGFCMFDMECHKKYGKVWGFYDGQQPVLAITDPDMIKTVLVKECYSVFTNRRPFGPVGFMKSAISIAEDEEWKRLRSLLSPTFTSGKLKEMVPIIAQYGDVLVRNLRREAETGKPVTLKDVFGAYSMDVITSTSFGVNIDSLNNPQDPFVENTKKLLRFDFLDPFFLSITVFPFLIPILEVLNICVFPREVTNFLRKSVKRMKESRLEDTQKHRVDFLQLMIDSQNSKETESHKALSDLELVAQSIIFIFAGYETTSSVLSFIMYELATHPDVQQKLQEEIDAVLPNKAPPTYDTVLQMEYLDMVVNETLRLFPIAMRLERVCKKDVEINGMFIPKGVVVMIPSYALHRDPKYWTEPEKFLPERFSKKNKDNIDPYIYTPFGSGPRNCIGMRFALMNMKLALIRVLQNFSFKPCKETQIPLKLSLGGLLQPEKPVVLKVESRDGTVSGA
Sequence of Caspase-3 (Homo sapiens) (P42574 whole entry, looked up): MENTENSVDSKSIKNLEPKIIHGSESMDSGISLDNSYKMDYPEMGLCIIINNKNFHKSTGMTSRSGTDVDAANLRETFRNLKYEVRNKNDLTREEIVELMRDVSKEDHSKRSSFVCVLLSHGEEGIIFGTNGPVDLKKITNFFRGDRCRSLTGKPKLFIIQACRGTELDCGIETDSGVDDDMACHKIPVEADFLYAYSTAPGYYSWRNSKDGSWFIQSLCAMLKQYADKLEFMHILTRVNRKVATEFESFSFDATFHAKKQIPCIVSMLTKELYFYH
Sequence of rat CYP2C13, Cyp2c13 (gene 171521) (P20814 whole entry, looked up): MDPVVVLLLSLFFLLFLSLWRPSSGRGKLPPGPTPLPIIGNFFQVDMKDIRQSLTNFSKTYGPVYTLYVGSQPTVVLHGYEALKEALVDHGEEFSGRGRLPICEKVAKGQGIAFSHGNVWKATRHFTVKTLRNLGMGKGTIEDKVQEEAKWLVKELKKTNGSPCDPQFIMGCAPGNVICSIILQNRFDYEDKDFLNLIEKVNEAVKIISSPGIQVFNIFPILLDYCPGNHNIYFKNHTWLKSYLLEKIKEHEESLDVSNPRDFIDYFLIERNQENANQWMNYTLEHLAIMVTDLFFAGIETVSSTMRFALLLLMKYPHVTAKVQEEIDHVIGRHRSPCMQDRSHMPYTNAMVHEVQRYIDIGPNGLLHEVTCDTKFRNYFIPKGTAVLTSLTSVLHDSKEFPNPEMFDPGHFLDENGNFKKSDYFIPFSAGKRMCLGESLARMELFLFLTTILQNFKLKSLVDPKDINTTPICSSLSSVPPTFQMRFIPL
Sequence of rat CYP2C11, Cyp2c11 (gene 29277) (P08683 whole entry, looked up): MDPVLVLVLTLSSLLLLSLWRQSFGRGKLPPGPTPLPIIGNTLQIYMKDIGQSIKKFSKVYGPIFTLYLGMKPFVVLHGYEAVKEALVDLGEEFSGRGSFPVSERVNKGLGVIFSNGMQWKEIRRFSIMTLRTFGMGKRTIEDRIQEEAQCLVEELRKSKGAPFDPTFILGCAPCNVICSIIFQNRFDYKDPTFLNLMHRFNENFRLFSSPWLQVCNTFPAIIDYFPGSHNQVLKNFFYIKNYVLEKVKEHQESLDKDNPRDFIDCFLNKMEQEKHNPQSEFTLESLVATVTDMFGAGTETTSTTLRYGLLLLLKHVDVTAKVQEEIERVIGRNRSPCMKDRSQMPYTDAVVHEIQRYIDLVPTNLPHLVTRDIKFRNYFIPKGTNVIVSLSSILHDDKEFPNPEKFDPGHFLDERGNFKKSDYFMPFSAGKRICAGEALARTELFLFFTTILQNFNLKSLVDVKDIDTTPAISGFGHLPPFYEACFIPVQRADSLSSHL

As for `O=[N+]([O-])c1ccc(O)c([N+](=O)[O-])c1`, in experiment [1], the compound was called inactive.
As a reminder, the AC50 is the midpoint of the concentration-response curve, whichever way the signal moves. Consider `CCN1CCC2(CC1)COc1cc3c(cc12)N(C(=O)c1ccc(-c2ccc(-c4nnc(C)o4)cc2C)cc1)CC3`, for which the values for the AC50 in [2] and in experiment [3] were 2.84 µM (active) and 4690 nM (active), respectively.
In the case of `Nc1cccc2ccccc12`, the results for the concentration at half-maximal activity (AC50) in [4] and in experiment [5] were 3450 nM (active) and 45200 nM (active), respectively.
With `CCCCCCCCc1ccc(O)cc1`, the compound was called inactive in [5].
Take `CC(C)C1CCC(Cc2ccc(Cl)cc2)C1(O)Cn1cncn1` (centres undefined): the AC50 in [6] was 106 nM (active); in experiment [7], 2040 nM (active).
Consider `COc1cc(-c2ccc(N)c(OC)c2)ccc1N`, for which the AC50 in experiment [8] was 7030 nM (active); in experiment [2], 3.49 µM (active) and 2.33 µM (active); in [3], 13800 nM (active).
For the compound `Fc1ccc(C2(Cn3cncn3)OC2c2ccccc2Cl)cc1` (centres undefined), the AC50 in experiment [8] was 6500 nM (active); in experiment [9] it was 5960 nM (active); in experiment [2], 1.56 µM (active); in experiment [10] it was 2980 nM (active); in experiment [6], 353 nM (active); in experiment [7], 3090 nM (active). The figures for the concentration at half-maximal activity (AC50) in experiment [11] and in [12] were 974 nM (active) and 377 nM (active), respectively.
`O=[N+]([O-])c1ccc2c3c(cccc13)CC2`: the AC50 in [5] was 25000 nM (active).
`C=CC(=O)OCCCCCC(C)C`: the outcome in [13] was inactive.
With `Oc1ccc(-c2ccccc2)cc1`, the half-maximal activity concentration (AC50) in experiment [2] is 0.47 µM (active).
On to `O=C(O)C(F)(F)C(F)(F)C(F)(F)C(F)(F)C(F)(F)C(F)(F)C(F)(F)C(F)(F)C(F)(F)C(F)(F)F`, for which the AC50 in experiment [8] is 1580 nM (active); in experiment [2] it was 16.2 µM (active); in [5], 3600 nM (active); in [13] it was 1590 nM (active). For the same compound, the compound was classed as inactive in experiment [14].
For the compound `CCOP(=S)(OCC)Oc1ccc(S(C)=O)cc1` (centres undefined), the AC50 in [8] is 3310 nM (active); in [2] it was 0.528 µM (active).
For the compound `Cn1sc(Cl)cc1=O`, the half-maximal activity concentration (AC50) in experiment [9] was 2770 nM (active); in experiment [2] it was 5.77 µM (active). Further, the result in [5] was inactive.
Turning to `CCC(=O)C(CC(C)N(C)C)(c1ccccc1)c1ccccc1` (centres undefined), the AC50 in experiment [4] is 1230 nM (active). For the same compound, the compound was called inactive in [13].
